Screening results (PubChem BioAssay)
The list is not random: actives were taken first. Their share in the collection is about 3.2%.
PrPC surface inh – reduces human prion protein on the cell surface | P04156 | cell surface PrPC, TR-FRET read-out | inhibition, % at 13.8 µM | 370,000 compounds, 0.43% hits; in the data active = inhibition above about 24%; note: 0% = median of the test wells and 100% = reference compound wells
TcdB GH inh – TcdB glycohydrolase inhibition. TcdB glycohydrolase enzymatic assay, plate reader. inhibition, % at 9.99 µM. 350,000 compounds, 0.24% hits. AID 652162; in the data active = inhibition above about 10%
Yp Topo-I inh – blocks Yersinia pestis topoisomerase I activity | Y. pestis Topo-I cleavage product accumulation, plate reader | activity, % at 10 µM | 360,000 compounds, 0.064% hits | AID 504884; in the data active = activity above about 50%, passing the limit was not always enough
GDH-TPI counter – GDH-TPI coupled enzyme inhibition counter-screen | GDH-TPI coupled enzyme counterscreen, NADH absorbance | inhibition, % at 4.8 µM | 360,000 compounds, 1.2% hits | AID 588335; in the data active = inhibition above about 30%;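 note: 0% = DMSO wells and 100% = wells lacking the enzyme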
Mtb FBA inh – inhibits M. tuberculosis FBA enzyme | purified M. tuberculosis FBA, fluorescence read-out | P9WQA3 | inhibition, % at 1 µM | AID 588726 | 360,000 compounds, 2.3% hits; in the data active = inhibition above about 27%;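 note: 0% = vehicle and 100% = reference inhibitor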
The depositor's hits bear a star; x = no result shown; + = active, no number; ! = not active in a repeat.

SMILES | PrPC surface inh | TcdB GH inh | Yp Topo-I inh | GDH-TPI counter | Mtb FBA inh
COc1ccc(CCNC(=O)c2ccc3nc4cc(Cl)ccc4c(=O)n3c2)cc1OC | -6 | 0 | 7 | 5 | 11
COc1ccc(/C=C2\SC(=O)N(CC(=O)NC3CCS(=O)(=O)C3)C2=O)cc1 (stereo unspecified) | 1 | 5 | -4 | 39* | 5
C[C@H](NC(=O)[C@H]1[C@H](CO)[C@H]2Cn3c(ccc(-c4ccccc4F)c3=O)[C@@H]1N2C)c1ccccc1 | x | 1 | x | x | x
COc1ccc(-c2cc(=NCCC(=O)O)c3cc(C)ccc3o2)cc1 | -29 | 1 | -1 | 26 | +
Cc1nc2ccccc2c2nc(N)nn12 | -5 | x | 2 | 5 | 6
Nc1ccc(C(=O)C(=O)c2ccc(N)cc2)cc1 | 6 | 1 | 7 | 38* | 1
CNc1cc(C)c(C#N)c2nc3ccccc3n12 | 3 | 0 | 7 | 4 | +
C/C(=N\NC(=O)c1cccc(S(=O)(=O)N2CCOCC2)c1)c1cc2ccccc2o1 | 4 | 1 | 7 | 52* | -1
Cc1cc(OCC(=O)N2CCC(C(=O)O)CC2)c2c(C)cc(=O)oc2c1 | -2 | 1 | 10 | 6 | 130*
N#Cc1c(C(F)(F)F)cc(-c2ccc(F)cc2)nc1SCC(=O)O | -11 | 1 | -5 | 9 | -3
Cc1ccc(S(=O)(=O)c2c(N)n(CCN3CCOCC3)c3nc4ccccc4nc23)cc1C | -3 | x | 8 | 14 | 15
CN(C(=O)C1CCOC1)c1nnc(-c2ccncc2)s1 (stereo unspecified) | -2 | x | 0 | 16 | 16
CC(=O)N(C)C[C@@H]1[C@@H](c2ccccc2)[C@H](CO)N1C(=O)C1CC1 | x | 1 | x | x | x
Cc1cc(C)n2cc(CSCc3ccccc3)nc2n1 | -5 | 2 | -3 | -1 | 160*
CS(=O)(=O)c1ccc2nc(NC(=O)c3ccc(Cn4cc(Br)cn4)o3)sc2c1 | 8 | 0 | 3 | 31* | 18
COc1cccc(OC)c1C(=O)Nc1nc2ccc(S(C)(=O)=O)cc2s1 | -3 | x | 3 | 3 | 13
CC(C)C#Cc1cnc2c(c1)C(=O)N([C@H](C)CO)C[C@@H](C)[C@H](CN(C)S(=O)(=O)c1cn(C)cn1)O2 | x | 0 | x | x | x
Cc1c(C)c2c(OCC(=O)NCc3ccccn3)cc3c(c2oc1=O)CCC(C)(C)O3 | 5 | 1 | 14 | 24 | +
CC12CCC(=O)N1C(C(=O)OCc1c(Cl)cccc1Cl)CS2 (stereo unspecified) | 2 | 12* | 23 | 9 | 3
O=C(N/N=C/c1cccc(C(F)(F)F)c1)c1cc2c(s1)-c1ccccc1CC2 | 2 | x | 0 | 6 | 6
C[C@@H]1CN([C@@H](C)CO)C(=O)Cc2cc(NS(=O)(=O)c3cn(C)cn3)ccc2O[C@@H]1CN(C)C(=O)Nc1ccc(F)cc1 | x | -1 | x | x | x
C[C@H](CO)N1C[C@H](C)[C@H](CN(C)S(=O)(=O)c2cn(C)cn2)Oc2c(NC(=O)Nc3ccc(F)cc3)cccc2C1=O | x | 1 | x | x | x
CCn1cc(C(=O)NCc2ccco2)c(=O)c2cc(F)c(N3CCN(C(=O)c4ccco4)CC3)cc21 | -3 | x | 4 | 3 | 20
O=C(O)CC(CC(=O)Nc1ccc(-n2ccc(C(F)(F)F)n2)cc1)c1ccccc1 (stereo unspecified) | 6 | -1 | -7 | -5 | 1
C[C@@H](NC(=O)C[C@H]1CC[C@H](NS(=O)(=O)c2cccc(F)c2)[C@@H](CO)O1)c1ccccc1 | x | -1 | x | x | x
SMILES | PrPC surface inh | TcdB GH inh | Yp Topo-I inh | GDH-TPI counter | Mtb FBA inh
O=C(NCc1ccco1)C(c1ccccc1)N(C(=O)Cc1cccs1)c1cccnc1 (stereo unspecified) | 10 | 0 | 2 | 1 | -3
C[C@H](CO)N1C[C@H](C)[C@@H](CN(C)CC2CCCCC2)Oc2ccc(NC(=O)CCN3CCOCC3)cc2C1=O | -3 | 10*! | 23 | 4 | 0
Cc1cc2nc(-c3ccc(SCC(=O)Nc4ccc(S(=O)(=O)N5CCCC5)cc4)nc3)[nH]c2cc1C | -2 | x | 9 | 38* | 21
Cc1ccc(S(=O)(=O)Oc2ccc(/C=N/NC(=O)c3nn(C)cc3[N+](=O)[O-])cc2)cc1 | 5 | 14* | 22 | -3 | -1
CC(=O)Nc1ccccc1NS(=O)(=O)c1ccccc1[N+](=O)[O-] | 10 | -2 | -2 | 2 | 2
COC(=O)C1=C(c2ccc(OC(F)(F)F)cc2)C[C@@H]2CC[C@H]1N2C(=O)NCCc1ccccc1 | 0 | 1 | 36 | 58* | 7
CC(Oc1ccc2oc(-c3ccccc3)c(C(=O)O)c2c1)C(=O)O (stereo unspecified) | 3 | x | 4 | 6 | +
COc1ccc(Br)cc1CNCCc1ccc2c(c1)OCO2 | 1 | 1 | 8 | -6 | 0
CO[C@H]1CN(C)C(=O)c2cc(NC(C)=O)ccc2OC[C@@H](C)N(Cc2ccccc2C(=O)O)C[C@@H]1C | x | 0 | x | x | x
Nc1nccnc1C(=O)OCC(=O)c1ccc[nH]1 | -7 | 2 | 7 | 12 | 165*
CCOC(=O)c1c(-c2ccccc2)oc2ccc(OCC(=O)O)cc12 | -1 | -3 | 3 | -1 | 161*
Cc1cc(NC(=O)c2ccccc2NS(=O)(=O)c2c(C)c(C)cc(C)c2C)no1 | -2 | x | 5 | 16 | 18
CC1(C)OC(=O)C(=CNc2ccccc2F)C(=O)O1 | -4 | x | -4 | 12 | 0
Cc1[nH]c2ccccc2c1/C=N/NC(=O)CNC(=O)c1ccco1 | 3 | -1 | 0 | 16 | 0
COC(=O)CNC(=O)CSc1nc2sccc2c(=O)n1-c1ccccc1 | -3 | 1 | -4 | -4 | 2
CCCNC(=O)N(C)C[C@H]1Oc2cc(C#CC(C)(C)O)ccc2S(=O)(=O)N([C@@H](C)CO)C[C@@H]1C | x | -2 | x | x | x
CCOc1ccccc1/C=C\c1nc(O)c([N+](=O)[O-])c(=O)[nH]1 | -7 | 1 | -6 | 37* | -1
COc1cc(OC)cc(-c2c(C#Cc3ccsc3)c3cc(-c4ccc5cc[nH]c5c4)ccc3n2C)c1 | -14 | 1 | -12 | 33* | 19
CCOc1ccc(C(=O)NCc2ccccn2)cc1 | x | 1 | 8 | 3 | 0
COCCNC(=O)c1cc2c(=O)n3cccc(C)c3nc2n(Cc2ccncc2)c1=N | -35 | x | -10 | 12 | +
CN(C)/C=C/c1onc(-c2c(F)cccc2Cl)c1C#N | -1 | 1 | -2 | 31* | -2
C[C@H](CO)N1C[C@H](C)[C@@H](CN(C)C(=O)CN(C)C)Oc2ncc(C#Cc3ccccc3)cc2C1=O | x | 1 | x | x | x
COc1cc(C=NNC(=O)C(=O)Nc2cccc(Cl)c2)cc(OC)c1O | -2 | -17 | 1 | 39* | -4
CC(C)(C)N1C(=O)c2ccc(C(=O)Nc3ccc(O)cc3)cc2C1=O | 16 | 22* | 10 | -2 | 0
O=C(c1ccccc1)c1coc2ccc(O)c(Cl)c12 | 1 | 12* | 0 | 20 | 2
CN(C)c1ccc(/C=N/NC(=O)CCCO)cc1 | -5 | 0 | 0 | 22 | 20
C=CCn1c(SCC(=O)Nc2ccccc2OC)nnc1-c1ccco1 | 1 | x | x | x | x
C=C(C)c1cccc(C(C)(C)NC(=O)Nc2ccc(OC)nc2)c1 | 1 | 3 | 19 | 1 | 148*
O=C(C[C@H]1C[C@H]2c3cc(NC(=O)Nc4ccccc4F)ccc3O[C@H]2[C@@H](CO)O1)NC1CCCC1 | x | 0 | x | x | x
